Measurements as given in PubChem BioAssay AID1159580 (chemical genetic matrix, 2015).
Where “and” joins values, the source holds several entries; their conditions need not be identical. Equal values may be shown once. Hit rate of the full screen: of about 5,500 compounds, about 2,000 (36%) were called active. Another 18% or so got no clear call; they are omitted. No stated cut-off is given here; in the data, active means normalized growth mostly below about 0.91 (no sharp cut-off); inconclusive means no clear call, values can overlap the other calls; inactive means mostly above about 0.92. Some of the results follow.

Assay: chemical genetic growth profiling, strain panel (AID 1159580);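 further: tested at 20 µM; growth read once vehicle control cultures reached saturation at 30 °C; 1 = growth at the plate median or of vehicle wells; lower values mean less growth of the strain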
Settings: S. cerevisiae deletion strains, growth OD
[1] = locus YAL013W, strain DEP1, hits give low values
[2] = locus YBR229C, strain ROT2, hits give low values
[3] = locus YDL101C, strain DUN1, hits give low values
[4] = locus YDR150W, strain NUM1, hits give low values
[5] = locus YEL061C, strain CIN8, hits give low values
[6] = locus YHR030C, strain SLT2, hits give low values
[7] = locus YJL187C, strain SWE1, hits give low values
[8] = locus YJR043C, strain POL32, hits give low values
[9] = locus YJR075W, strain HOC1, hits give low values
[10] = locus YLR039C, strain RIC1, hits give low values
[11] = locus YLR262C, strain YPT6, hits give low values
[12] = locus YMR263W, strain SAP30, hits give low values
[13] = locus YPL055C, strain LGE1, hits give low values
[14] = locus YPL241C, strain CIN2, hits give low values

Measured: normalized growth

O=C(O)Cc1ccccc1I
inactive: [1] 1 | [2] 0.996 | [3] 0.99 | [4] 0.988 | [5] 1.02 | locus YGR078C, strain PAC10, hits give low values 0.989 | [6] 1.06 | locus YHR087W, strain rtc3, hits give low values 0.994 | [7] 0.952 | [8] 1 | [9] 0.985 | locus YKL190W, strain CNB1, hits give low values 1.02 | [10] 1.03 | locus YLR058C, strain SHM2 (second series), hits give low values 1 | locus YLR085C, strain ARP6, hits give low values 1.05 | [11] 1.05 | locus YML094W, strain GIM5, hits give low values 1.01 | locus YMR219W, strain ESC1, hits give low values 1.01 | [12] 1.01 | locus YNL153C, strain GIM3, hits give low values 0.975 | locus YNL298W, strain CLA4 (second series), hits give low values 1.07 | locus YNL322C, strain KRE1, hits give low values 1 | locus YNR030W, strain Alg12, hits give low values 1.03 | locus YOL006C, strain TOP1, hits give low values 1.11 | [13] 0.978 | [14] 1.02 | locus YPR135W, strain CTF4, hits give low values 1.05

NC(Cc1ccc(F)cc1)C(=O)O (centres undefined)
inactive: [1] 1.01 | locus YAL021C, strain ccr4, hits give low values 0.987 | locus YAL026C, strain drs2, hits give low values 1.03 | locus YAL030W, strain snc1, hits give low values 1.01 | locus YBL061C, strain skt5, hits give low values 1.03 | locus YBR009C, strain hhf1, hits give low values 1.03 | locus YBR021W, strain FUR4, hits give low values 0.99 | locus YBR023C, strain chs3, hits give low values 1.01 | locus YBR171W, strain sec66, hits give low values 1.03 | [2] 1.01 | locus YBR231C, strain swc5, hits give low values 1.02 | locus YCL011C, strain gbp2, hits give low values 1.02 | locus YCL016C, strain dcc1, hits give low values 1.01 | locus YCL029C, strain bik1, hits give low values 1.03 | locus YCL061C, strain MRC1, hits give low values 1.01 | locus YCL069W, strain vba3, hits give low values 1.01 | locus YCR088W, strain abp1, hits give low values 1.02 | locus YDL005C, strain med2, hits give low values 1.01 | locus YDL035C, strain GPR1, hits give low values 1.01 | locus YDL040C, strain nat1, hits give low values 1 | locus YDL074C, strain BRE1, hits give low values 1.01 | [3] 1.01 | locus YDL134C, strain PPH21, hits give low values 1.01 | locus YDL185W, strain tfp1, hits give low values 1.03 | locus YDL192W, strain arf1, hits give low values 1.02 | locus YDR001C, strain nth1, hits give low values 1.01 | locus YDR069C, strain doa4, hits give low values 1.02 | locus YDR101C, strain arx1, hits give low values 1.04 | locus YDR137W, strain rgp1, hits give low values 0.994 | [4] 0.997 | locus YDR159W, strain sac3, hits give low values 1.02 | locus YDR162C, strain NBP2, hits give low values 1.02 | locus YDR195W, strain ref2 1.04 | locus YDR297W, strain sur2, hits give low values 1.02 | locus YDR318W, strain mcm21, hits give low values 1.02 | locus YDR334W, strain swr1, hits give low values 1.02 | locus YDR335W, strain msn5, hits give low values 1.02 | locus YDR388W, hits give low values 1.03 | locus YDR392W, strain spt3, hits give low values 0.923 | locus YDR502C, strain sam2, hits give low values 1.02 | locus YEL003W, strain gim4, hits give low values 1.02 | locus YEL037C, strain rad23, hits give low values 1.01 | locus YEL061C, strain CIN8 (second series), hits give low values 1.02 | [5] 1 | locus YER015W, strain faa2, hits give low values 1.02 | locus YER016W, strain bim1, hits give low values 1.02 | locus YER110C, hits give low values 1.04 | locus YER111C, strain swi4, hits give low values 1.03 | locus YER155C, strain BEM2 (second series), hits give low values 1.04 | locus YER155C, strain BEM2, hits give low values 1 | locus YER167W, strain BCK2, hits give low values 1 | locus YFR010W, strain ubp6, hits give low values 1.01 | locus YGL078C, strain dbp3, hits give low values 1.02 | locus YGL086W, strain mad1, hits give low values 1 | locus YGL167C, strain pmr1, hits give low values 1.02 | locus YGL173C, strain kem1, hits give low values 1.02 | locus YGL227W, strain vid30, hits give low values 1.02 | locus YGL240W, strain doc1, hits give low values 1.03 | locus YGL248W, strain PDE1, hits give low values 1.02 | locus YGL253W, strain hxk2, hits give low values 1.04 | locus YGR135W, strain pre9, hits give low values 1.02 | locus YGR229C, strain SMI1, hits give low values 0.992 | locus YGR252W, strain gcn5, hits give low values 1.06 | locus YHR013C, strain ard1, hits give low values 1.01 | locus YHR027C, strain rpn1, hits give low values 1.01 | [6] 1.01 and 1.02 | locus YHR079C, strain IRE1 (second series), hits give low values 1.03 | locus YHR079C, strain IRE1, hits give low values 1.02 | locus YHR094C, strain hxt1, hits give low values 1.02 | locus YHR129C, strain ARP1, hits give low values 1.01 | locus YHR142W, strain chs7, hits give low values 0.996 | locus YHR200W, strain rpn10, hits give low values 1.02 | locus YIL066C, strain RNR3, hits give low values 1.01 | locus YIL073C, strain SPO22, hits give low values 1.09 | locus YIL125W, strain kgd1, hits give low values 1.02 | locus YIR030C, strain dcg1, hits give low values 1.02 | locus YJL092W, strain hpr5, hits give low values 1.02 | locus YJL095W, strain BCK1 (second series), hits give low values 1.01 | locus YJL095W, strain BCK1, hits give low values 1.02 and 1.03 | locus YJL115W, strain asf1, hits give low values 1.01 | locus YJL129C, strain trk1, hits give low values 1.01 | locus YJL134W, strain LCB3, hits give low values 1 | locus YJL154C, strain vps35, hits give low values 1.01 | locus YJL164C, strain tpk1, hits give low values 0.966 | locus YJL166W, strain qcr8, hits give low values 1 | locus YJL168C, strain set2, hits give low values 1.01 | locus YJL187C, strain SWE1 (second series), hits give low values 1.03 | [7] 1.02 | [8] 1 | locus YJR066W, strain TOR1, hits give low values 1 | [9] 1.01 | locus YKL009W, strain mrt4, hits give low values 1 | locus YKL068W, hits give low values 1.01 | locus YKL085W, strain MDH1 (second series), hits give low values 1.02 | locus YKL085W, strain MDH1, hits give low values 1.02 | locus YKL160W, strain elf1, hits give low values 0.99 | locus YKR001C, strain vps1, hits give low values 1.01 | locus YKR026C, strain gcn3, hits give low values 1.03 | locus YKR091W, strain srl3, hits give low values 1.02 | locus YLL001W, strain dnm1, hits give low values 1 | locus YLL026W, hits give low values 1.01 | locus YLL041C, strain sdh2, hits give low values 1.01 | locus YLR027C, strain aat2, hits give low values 1.01 | [10] 1.04 | locus YLR058C, strain SHM2, hits give low values 1.02 | locus YLR102C, strain apc9, hits give low values 1.03 | locus YLR113W, strain HOG1, hits give low values 1.03 | locus YLR221C, strain rsa3, hits give low values 0.993 | locus YLR258W, strain gsy2, hits give low values 1.02 | locus YLR262C, strain YPT6 (second series), hits give low values 0.997 | [11] 1.06 | locus YLR268W, strain sec22, hits give low values 1.03 | locus YLR320W, strain mms22, hits give low values 1.02 | locus YLR330W, strain CHS5, hits give low values 1.01 | locus YLR342W, strain FKS1 (second series), hits give low values 0.979 | locus YLR342W, strain FKS1, hits give low values 1.02 | locus YLR357W, strain rsc2, hits give low values 1.01 | locus YLR370C, strain arc18, hits give low values 1.02 | locus YLR371W, strain rom2, hits give low values 1.02 | locus YLR384C, strain iki3, hits give low values 1.02 | locus YLR418C, strain cdc73, hits give low values 1.02 | locus YML016C, strain PPZ1, hits give low values 1 | locus YML032C, strain rad52, hits give low values 1.03 | locus YML120C, strain ndi1, hits give low values 1.01 | locus YML124C, strain tub3, hits give low values 1.02 | locus YMR058W, strain fet3, hits give low values 1.02 | locus YMR078C, strain ctf18, hits give low values 1.04 | locus YMR125W, strain sto1, hits give low values 1.04 | locus YMR129W, hits give low values 1.01 | locus YMR205C, strain PFK2, hits give low values 1.02 | locus YMR223W, strain ubp8, hits give low values 1.02 | locus YMR231W, strain pep5, hits give low values 1.02 | [12] 1.01 | locus YMR307W, strain GAS1, hits give low values 1.05 | locus YNL067W, strain RPL9B, hits give low values 1.03 | locus YNL071W, strain lat1, hits give low values 1 | locus YNL128W, strain TEP1, hits give low values 1.04 | locus YNL183C, strain NPR1, hits give low values 0.969 | locus YNL209W, strain ssb2, hits give low values 1.02 | locus YNL233W, strain BNI4, hits give low values 1.02 | locus YNL248C, strain rpa49, hits give low values 0.982 | locus YNL250W, strain rad50, hits give low values 1.02 | locus YNL271C, strain bni1, hits give low values 1.04 | locus YNL298W, strain CLA4, hits give low values 1.02 | locus YNL307C, strain MCK1, hits give low values 1.03 | locus YNL322C, strain KRE1 (second series), hits give low values 1.01 | locus YNR049C, strain mso1, hits give low values 1.04 | locus YNR052C, strain pop2, hits give low values 1.02 | locus YOL012C, strain htz1 1.76 | locus YOL147C, strain pex11, hits give low values 1.03 | locus YOR001W, strain rrp6, hits give low values 1.01 | locus YOR061W, strain CKA2, hits give low values 1.02 | locus YOR069W, strain VPS5, hits give low values 1 | locus YOR070C, strain gyp1, hits give low values 1.01 | locus YOR080W, strain dia2, hits give low values 1.02 | locus YOR083W, strain WHI5, hits give low values 0.985 | locus YOR106W, strain vam3, hits give low values 0.992 | locus YOR136W, strain idh2, hits give low values 1.05 | locus YOR144C, strain elg1, hits give low values 1.02 | locus YOR184W, strain ser1, hits give low values 1.04 | locus YOR231W, strain MKK1, hits give low values 1.05 | locus YOR265W, strain rbl2, hits give low values 1.01 | locus YOR270C, strain vph1, hits give low values 1.02 | locus YOR290C, strain snf2, hits give low values 0.998 | locus YOR316C, strain cot1, hits give low values 1.02 | locus YPL051W, strain arl3, hits give low values 0.998 | [13] 1.02 | locus YPL078C, strain atp4, hits give low values 0.988 | locus YPL106C, strain sse1, hits give low values 1.02 | locus YPL240C, strain hsp82, hits give low values 1.03 | [14] 1 | locus YPL256C, strain CLN2, hits give low values 1.02 | locus YPR119W, strain clb2, hits give low values 1.02 | locus YPR141C, strain kar3, hits give low values 1.03 | locus YPR163C, strain tif3, hits give low values 1.04 | locus YPR167C, strain met16, hits give low values 1.03 | strain wtn01, hits give low values 1.03
